Assay outcomes (PubChem)
D1 potentiator = potentiators of human D1 dopamine receptor; P21728; HEK293 TREx D1 cells, calcium flux, dopamine EC20 potentiation; potentiation, % at 10 µM; 360,000 tested, 0.036% active; in the data active = potentiation above about 30%; note: 0% is about no effect
Target sequence (P21728 whole entry, looked up): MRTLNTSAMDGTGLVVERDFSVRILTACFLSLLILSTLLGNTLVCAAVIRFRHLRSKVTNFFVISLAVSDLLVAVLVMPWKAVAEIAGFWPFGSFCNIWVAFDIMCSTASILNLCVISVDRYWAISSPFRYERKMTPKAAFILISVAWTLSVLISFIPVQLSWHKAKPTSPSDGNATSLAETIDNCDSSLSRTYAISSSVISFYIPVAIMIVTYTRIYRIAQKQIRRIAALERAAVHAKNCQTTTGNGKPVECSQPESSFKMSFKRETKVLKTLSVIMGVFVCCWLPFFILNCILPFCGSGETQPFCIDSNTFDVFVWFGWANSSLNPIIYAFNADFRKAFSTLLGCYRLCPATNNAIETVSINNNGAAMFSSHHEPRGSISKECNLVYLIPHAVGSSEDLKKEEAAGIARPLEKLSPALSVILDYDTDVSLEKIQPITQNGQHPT
D1 antag = antagonists of human D1 dopamine receptor. P21728. 360,000 tested, 3.2% active. HEK293 TREx D1 cells, calcium flux, dopamine EC80; stronger effect = lower value. activity change, negative = inhibition, % at 10 µM; in the data active = activity change below about -30%; note: % is set by controls: 0 for no effect and ±100 for the full control effect
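Calcium flux readout: force-coupled, inducible Hek293 Trex D1 line, cells induced overnight at 30 C with tetracycline, dye-loaded 30–90 min at RT. Antagonism scored against EC80 dopamine challenge given 180 s after compound.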
TRHR ag = agonists of human TRH receptor; P34981; TRHR cells, calcium flux fluo-8, FDSS agonist mode; activation, % at 2 µM; 360,000 tested, 0.18% active; note: 0% is about no effect
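Read-out: compound-evoked intracellular calcium rise in TRHR cells, fluo-8 dye, kinetic FDSS fluorescence at 1 s/cycle following a 10-cycle baseline. Cells cultured overnight before dye loading (30 min–1.5 h, RT).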
TRHR enhancer = TRH receptor (human) allosteric enhancement; 360,000 tested, 0.66% active; P34981; enhancement, % at 2 µM; AID 493056; TRHR cells, fluo-8 calcium fluorescence, EC20 TRH enhancement; in the data active = enhancement above about 30%; note: 0% is about no effect
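Enhancer read-out: after compound pinning and an initial kinetic agonist-mode read, an EC20 of TRH (10 nM final) was injected and fluo-8 calcium signal (Ex 480/Em 530) followed at 1 s/cycle for 100 cycles in TRHR-expressing cells.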
D1 ag = agonists of human D1 dopamine receptor | P21728 | HEK293 T-REx D1 cells, calcium flux, agonist mode | activation, % at 2 µM | 360,000 tested, 1% active; note: 0% is about no effect
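Tetracycline-induced HEK293 TREx D1 cells, force-coupled to calcium signalling, were dye-loaded with a no-wash calcium kit. Compound was pin-added after a 10 s baseline. Fluorescence was read kinetically at 1 cycle/s for 180 s, with calcium rises flagged as agonism.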
Active calls of the source: *; · = not tested or not shown. Compounds with a hit are over-represented: about 4.6% of the library has one in this group of screens. Cut-off read from the data, not from the text of the source, unless noted: active = activation above about 30%; inactive = the rest.

SMILES	D1 potentiator	D1 antag	TRHR ag	TRHR enhancer	D1 ag
CNS(=O)(=O)c1cccc(C(=O)OCC(=O)/C=C2/N(C)c3ccccc3C2(C)C)c1	-5.7	-42.9*	1.5	5.5	18.4
CSc1ccc(CCNC(=O)CN2C(=O)COc3ccc(S(=O)(=O)N4CCCCCC4)cc32)cc1	2.4	-6.1	-2.0	8.3	8.0
Cc1cccc(C(=O)NCC(c2ccco2)S(=O)(=O)c2cccs2)c1 (stereo not given)	-1.2	·	0.2	1.3	1.6
CN(CCOc1ccc(Cl)cc1)C(=O)C1CCN(C(=O)c2ccc(F)cc2)CC1	-11.5	-32.9*	1.3	18.3	13.2
COCCCNC(=O)C1CCN(c2nc(C)cc(C)n2)CC1	0.7	24.0	0.7	36.5*	1.9
c1ccc2c(c1)nc(NCc1ccc3c(c1)OCO3)n2CCN1CCOCC1	-6.7	-30.1*	-0.6	5.2	0.4
Cc1nc2c(-c3ccc(F)cc3)c(C)nn2c(C)c1CCC(=O)NCc1cccc(Cl)c1	-7.0	-38.9*	0.1	15.0	2.0
CCCCc1ccc(S(=O)(=O)N2CCN(C(=O)c3ccco3)CC2)cc1	-4.0	-31.4*	-0.1	-3.1	9.3
COc1ccccc1N1CCN(C(CNC(=O)C(=O)NCCCN(C)C)c2cccnc2)CC1 (stereo not given)	-5.1	-21.1	-0.4	5.8	3.9
Cc1nnc(SCc2ccc(C(=O)O)cc2)s1	1.2	-7.7	1.6	-9.2	-0.5
Cc1cccc(N(CC(=O)NCCSCc2ccccc2)S(=O)(=O)c2ccccc2)c1C	-0.1	-0.3	1.5	-10.1	30.2*
COc1ccc(C(=O)NC2(C(F)(F)F)C(=O)NC(C)=C2C#N)cc1OC (stereo not given)	2.5	2.7	0.5	-3.9	4.2
Cc1ccc(NC(=O)COC(=O)Cn2cnc3c2c(=O)n(C)c(=O)n3C)c(Cl)c1	-6.1	1.5	0.8	23.8	4.1
CC(C)c1cc(CNC(=O)c2ccc(OC3CCN(Cc4ccccn4)CC3)cc2)on1	-7.1	-53.5*	0.2	-1.6	12.9
CN(C)S(=O)(=O)c1ccc2c(c1)N(CC(=O)Nc1cccc(C(F)(F)F)c1)C(=O)CS2	0.1	18.4	0.4	-1.6	1.6
O=C(CSc1nccn1-c1ccc(Cl)cc1)Nc1ccc2c(c1)OCO2	-10.5	-49.3*	-0.9	1.4	5.2
O=C(NCC(c1ccc2c(c1)OCO2)N1CCOCC1)C(=O)Nc1ccc(Cl)cc1 (stereo not given)	-1.9	-19.2	0.9	-13.1	3.5
O=C(Cc1cccc2ccccc12)Nc1c(F)cccc1F	-5.3	-35.5*	-1.6	3.6	1.2
CN(C)CCNC(=O)C1CCN(c2nc3ccccc3[nH]2)CC1	-0.6	-1.2	0.7	4.3	1.6
CC(=O)Nc1ccc(NC(=O)c2cnn(-c3ccccc3)c2C2CCN(C(=O)OC(C)(C)C)CC2)cc1	-0.1	0.6	1.2	6.7	1.8
O=C(Cc1coc2cc3c(cc12)CCC3)NC1CCCCCCC1	1.1	-50.9*	0.6	7.5	5.4
Cc1ccc(C(CNS(=O)(=O)c2ccc(Cl)cc2)N2CCN(C)CC2)cc1 (stereo not given)	-10.2	-34.4*	0.7	0.0	42.5*
CCN(CC)C(=O)c1ccc2c(c1)N(Cc1ccc(C(F)(F)F)cc1)C(=O)c1ccccc1S2	-0.4	7.9	0.8	-9.4	3.8
CC(=O)N1CCc2c(sc(NC(=O)CSc3ccc(F)cc3)c2-c2nc3ccccc3s2)C1	-1.6	·	0.2	-3.1	2.1
COc1ccc(CCNC(=O)c2ccc(Cn3c(=O)c4ccccc4n(Cc4ccc(F)cc4Cl)c3=O)cc2)cc1OC	0.6	9.4	-0.1	0.3	-0.6
O=C(c1ccc([N+](=O)[O-])cc1)N1CCSC1c1cccc(Cl)c1 (stereo not given)	-12.5	-34.9*	1.5	-1.1	3.3
Cc1ccc(-c2nnn(CC(=O)N(c3ccccc3F)C(CC(C)C)C(=O)NCC3CCCO3)n2)cc1 (stereo not given)	-0.1	-37.8*	-0.2	11.4	0.5
O=C(O)CN1C(=O)/C(=C\c2cccc(OCc3ccccc3)c2)SC1=S	-10.9	-1.6	0.1	-0.5	2.4
Cc1cc(S(=O)(=O)C(CNC(=O)c2ccc(OC(C)C)cc2)c2cccs2)ccc1F (stereo not given)	-1.0	-73.7*	0.3	-5.8	0.7
O=C(O)c1c(C(=O)N2N=C3/C(=C/c4ccccc4)CCCC3C2c2ccccc2)cccc1[N+](=O)[O-] (stereo not given)	4.9	4.0	0.0	-4.2	2.8
